Source: PubChem BioAssay
Cardiac RTF inh – cardiac RTF calcium desensitization | IANBD-labeled cardiac RTF, Ca2+ fluorescence | P19429+P45379 | inhibition, % at 7.15 µM | actives 0.12% (n = 340,000);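 active = inhibition above the mean inhibition of all tested compounds plus 3 SD, cut at about 17% in these data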;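 also: assay run at fixed EC70 calcium of 1.6 mM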
IDE inh – cellular human IDE inhibition; actives 0.41% (n = 320,000); HEK cells, FAbetaB cleavage, fluorescence polarization; P14735; inhibition, % at 5.59 µM;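 active = percent inhibition above the average of all tested compounds plus 3 SD, set per screening campaign, cut at about 16% in these data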;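 also: IDE supplied by intact live HEK cells; FP after avidin binding of uncleaved biotin substrate so inhibition keeps polarization high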
Target sequence (P14735 whole entry, looked up): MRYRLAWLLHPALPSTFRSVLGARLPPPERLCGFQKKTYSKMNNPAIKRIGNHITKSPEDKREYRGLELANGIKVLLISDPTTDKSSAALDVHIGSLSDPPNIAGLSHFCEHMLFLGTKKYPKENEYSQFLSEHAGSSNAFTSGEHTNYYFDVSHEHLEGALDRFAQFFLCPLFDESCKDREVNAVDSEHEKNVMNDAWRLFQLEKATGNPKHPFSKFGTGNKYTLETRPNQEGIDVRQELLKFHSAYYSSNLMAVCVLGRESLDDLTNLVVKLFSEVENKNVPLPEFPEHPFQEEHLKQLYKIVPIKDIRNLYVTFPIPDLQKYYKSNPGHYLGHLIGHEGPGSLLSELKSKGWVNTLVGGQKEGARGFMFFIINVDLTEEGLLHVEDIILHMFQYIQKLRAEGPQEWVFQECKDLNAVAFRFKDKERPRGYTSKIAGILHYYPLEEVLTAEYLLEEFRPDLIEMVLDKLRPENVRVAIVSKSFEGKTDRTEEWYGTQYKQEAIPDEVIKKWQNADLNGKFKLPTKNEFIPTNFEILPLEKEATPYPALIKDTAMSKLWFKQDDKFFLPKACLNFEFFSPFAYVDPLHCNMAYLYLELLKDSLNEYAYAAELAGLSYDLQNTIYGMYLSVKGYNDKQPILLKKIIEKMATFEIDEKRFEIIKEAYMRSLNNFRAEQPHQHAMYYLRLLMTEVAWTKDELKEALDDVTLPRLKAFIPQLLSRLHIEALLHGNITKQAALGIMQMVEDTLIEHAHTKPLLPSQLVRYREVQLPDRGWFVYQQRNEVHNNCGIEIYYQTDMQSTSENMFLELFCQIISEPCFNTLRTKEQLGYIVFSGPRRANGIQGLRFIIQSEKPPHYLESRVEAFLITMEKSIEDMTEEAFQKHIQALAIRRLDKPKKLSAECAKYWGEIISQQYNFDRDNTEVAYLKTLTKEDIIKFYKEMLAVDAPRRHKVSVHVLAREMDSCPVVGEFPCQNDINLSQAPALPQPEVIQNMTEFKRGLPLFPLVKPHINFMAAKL
IDE act – activators of human insulin-degrading enzyme in cells | HEK cells, FAbeta-B cleavage, fluorescence polarization; 0% vehicle, 100% cell-free pure enzyme wells | activation, % at 5.96 µM | actives 0.073% (n = 340,000) | AID 493087;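 active = activation above the mean of all tested compounds plus 3 SD, set per screening campaign, cut at about 17% in these data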
cardiac RTF act – cardiac RTF calcium sensitization; P19429+P45379; IANBD-labeled TnC RTF fluorescence at EC20 calcium; 0% EC20 calcium, 100% full calcium; activation, % at 7.2 µM; actives 0.24% (n = 340,000); AID 493008;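 active = activation above the mean over all tested compounds plus 3 SD, cut at about 30% in these data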;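 also: rise in fluorescence read as greater calcium sensitivity of cardiac thin filaments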
C-LANA FP – blocks KSHV LANA C-terminal domain binding to DNA | MBP-C-LANA/FAM-LBS DNA binding, fluorescence polarization | inhibition, % at 9 µM | actives 0.078% (n = 340,000) | AID 504423;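 active = highest replicate inhibition at or above 60% at 9 µM, even if other replicates fall short; inactive = all replicates below 60% inhibition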
Keap1 Nrf2 FP – Keap1-Nrf2 (human) interaction inhibition; AID 504523; Keap1 Kelch-Nrf2 peptide fluorescence polarization, 1536-well; Q14145; inhibition, % at 9.4 µM; actives 0.15% (n = 340,000); in the data active = inhibition above about 12%;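 also: human Keap1 Kelch domain with fluorescein labeled Nrf2 9mer peptide probe; higher means more block of Keap1 binding to Nrf2 peptide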
IDE cell inh cf – cellular human IDE inhibition, confirmation; shares compounds with IDE inh; HEK cells, FAbetaB cleavage, fluorescence polarization; inhibition, % at 5.59 µM; actives 51% (n = 1,200);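 active = mean inhibition across triplicate wells above the cutoff set by the earlier primary insulin-degrading enzyme screen, cut at about 16% in these data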
HEK293 tox – kills HEK cells in IDE inhibitor counter-screen; shares compounds with IDE inh; HEK293 cytotoxicity, ATP luminescence; inhibition, % at 5.59 µM; actives 28% (n = 1,200); AID 449730; in the data active = inhibition above about 22%
Numbers stand for hits; 0 = inactive; - = no result given; + = active, no number. Hits are enriched below; roughly 0.81% of the tested compounds scored in any of these assays.

SMILES	Cardiac RTF inh	IDE inh	IDE act	cardiac RTF act	C-LANA FP	Keap1 Nrf2 FP	IDE cell inh cf	HEK293 tox
c1ccc(-c2nnc(CN3CCC4(CC3)OCCO4)o2)cc1	0	0	0	0	0	0	-	-
O=C(NCc1ccco1)/C(=C/c1ccc([N+](=O)[O-])cc1)NC(=O)c1ccco1	0	0	0	0	0	0	-	-
CC(=O)NCCN=C(C)c1sc2ccccc2c1O	0	0	0	0	0	0	-	-
CN(C)c1cc[n+](CC(=O)c2ccc(-c3ccccc3)cc2)cc1	0	22	0	0	0	0	23	83
O=C(Nc1ccc(Oc2ccccc2)cc1)C1CCN(c2c3c(nc4ncnn24)CCC3)CC1	0	0	0	0	0	0	-	-
COc1ccccc1N1C(=O)CC(Sc2n[nH]c(-c3cccc(C)c3)n2)C1=O (stereo not drawn)	0	0	0	0	0	0	-	-
O=C(Nc1ccc2c(c1)CCC2)C1CCN(c2c3c(nc4ncnn24)CCC3)CC1	0	42	0	0	0	0	0	51
CCN(CC)C(=O)Cn1cc(C(=O)C(=O)N2CCN(C)CC2)c2ccccc21	0	0	0	0	0	0	-	-
O=C(O)c1cccc(-c2ccc(/C=N/Nc3ccc([N+](=O)[O-])cc3)o2)c1	0	18	0	0	0	0	22	0
O=C(O)c1ccc(N/N=C/C=C/c2ccc([N+](=O)[O-])o2)cc1	0	50	0	0	0	0	73	0
CN1/C(=C/C=C(/C#N)C(N)=O)C(C)(C)c2ccccc21	0	0	0	0	0	0	-	-
N#C/C(=C\c1ccc(-c2ccccc2C(=O)O)o1)c1nc2ccccc2[nH]1	0	31	0	0	0	0	53	0
COc1cc([N+](=O)[O-])ccc1NC(=O)Cn1ccsc1=N	0	0	0	0	0	0	-	-
CCCCCCn1c(=O)[nH]c2nc3cc(N)ccc3nc2c1=O	-	69	-	-	-	-	93	0
CCOC(=O)/C(=C/C1=CC(=C/N(C)C)/C(=O)O1)C(C)=O	0	16	0	53	0	0	23	0
CCOc1ccc(NC(=S)NC(=O)/C=C/c2ccco2)cc1	0	0	0	0	0	0	-	-
O=C(c1cccc(S(=O)(=O)N2CCCCC2)c1)N1CCc2ccccc21	0	0	0	0	0	0	-	-
CCOc1ccc(Cl)cc1/C=N/NC(=O)CNC(=O)c1ccccc1	0	26	0	0	0	0	0	0
CC(=O)Oc1c(-c2ccc(Br)o2)oc2ccccc2c1=O	0	57	0	0	0	0	74	0
O=C(NCCCN1CCOCC1)C(=O)N/N=C/c1ccccc1	0	0	0	0	0	0	-	-
COc1ccccc1C(=O)Nc1ccccc1SC(=O)c1ccccc1OC	0	43	0	0	0	0	0	30
COc1ccc(Cn2c(SCc3cc(C)ccc3C)nc3cc(OC)c(OC)cc3c2=N)cc1	0	0	27	0	0	0	-	-
COc1ccc(Cn2c(SCc3ccc(C)cc3)nc3cc(OC)c(OC)cc3c2=N)cc1Cl	0	0	20	0	0	0	-	-
O=C1C2CCCCC2C(=O)N1c1ccc(S(=O)(=O)Nc2ncccn2)cc1 (stereo not drawn)	0	0	0	0	0	0	-	-
CN(/N=C/c1ccc(N(C)C)cc1)C1=NS(=O)(=O)c2ccccc21	0	0	0	61	0	0	-	-
SMILES	Cardiac RTF inh	IDE inh	IDE act	cardiac RTF act	C-LANA FP	Keap1 Nrf2 FP	IDE cell inh cf	HEK293 tox
CC(=O)N(c1ccccc1C)C1CCCC1	0	0	0	0	0	0	-	-
CCOc1cc(/C=C(/C#N)C(=O)Nc2ccc(O)cc2)cc(Br)c1O	0	38	0	0	0	0	75	57
O=C(Nc1ccc(-c2nnc3n2CCCCC3)cc1)c1cc2ccccc2o1	0	0	0	0	0	0	-	-
C=CCn1c(SCC(=O)N2CCCC2=O)nc2sc(CC)cc2c1=O	0	0	0	0	0	0	-	-
C=CCNc1nc(N2CCOCC2)c(C#N)c2c1CN(C)CC2	0	16	0	0	0	0	0	0
O=S(=O)(O)c1cccc2cccc(Nc3ccccc3)c12	0	0	0	0	96	0	-	-
c1ccc(C(c2ccccn2)c2ccccn2)cc1	0	17	0	0	0	0	0	0
Cc1nc(N/C(N)=N/S(=O)(=O)c2ccc([N+](=O)[O-])cc2)nc2ccccc12	0	22	0	0	0	0	0	0
CN(C)C=Nc1nonc1-c1ccccc1	0	0	0	0	0	0	-	-
O=C(Nc1ccccc1)c1ccccc1OCc1cccc([N+](=O)[O-])c1	0	0	0	0	0	0	-	-
COC(=O)c1ccccc1NC(=O)c1ccccc1OC	0	0	0	0	0	0	-	-
CC(C)(C)c1ccc(NC(=O)N2CCCN(c3c(Cl)cncc3Cl)CC2)cc1	0	0	0	0	0	0	-	-
O=C(Nn1c(O)c(C=C2N=c3ccccc3=N2)sc1=S)c1ccccc1Cl	0	17	0	0	0	0	0	0
CCOc1ccc(/C=C2\SC(=S)NC2=O)cc1OC	0	0	0	0	0	0	-	-
COC(=O)c1ccc2c(c1)NC(=O)CS2	0	0	0	0	0	0	-	-
CCN1CCN(CCCNC(=O)c2ccccc2NC(=O)C2=C(C)OCCS2)CC1	0	0	0	0	0	0	-	-
O=C(NC1CCCCC1)C1CCN(C(=O)c2ccc(-c3ccccc3)cc2)CC1	0	18	0	0	0	0	0	0
CC(C)CC(=O)Nc1nnc(CSCc2ccc(F)cc2)s1	0	0	0	0	75	0	-	-
O=C(COc1ccccc1)NCC(=O)N/N=C/c1cc(Br)ccc1OCc1ccccc1	0	0	0	0	0	0	-	-
Cc1nc(N/C(N)=N/S(=O)(=O)c2ccccc2)nc2ccccc12	0	0	0	0	0	0	-	-
c1ccc(Nc2cccc3c(Nc4ccccc4)cccc23)cc1	0	0	0	0	0	0	-	-
CSc1nnc(N2C(=O)C(O)=C(C(=O)c3ccco3)C2c2ccc(F)cc2)s1 (stereo not drawn)	0	0	0	0	0	0	-	-
